Data reported in PubChem BioAssay AID1076 (NMMLSC, 2008).
Active and inactive are the calls of the source.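 The calls were made as follows: active = cell event count below 40, meaning activity score above 60 where score is 100 minus count; inactive = the rest.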

Test: LNCaP cell loss by flow event count, confirmation, cytotoxicity control for prostate differentiation activator project, single point (AID 1076);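 also: counts scatter-gated live cells after medium removal discards detached dead cells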
Settings: flow cytometry event count, 4 d, stronger effect = lower value

Row | SMILES | cell event count (at 100 µM) | cell event count (event count, at 10 µM)
1 | COC(=O)CN1CCN(C(=O)c2ccc(F)cc2)c2ccccc2C1 | 112 (inactive) | 157
2 | COC(=O)c1[nH]c2c(c1C)C(=O)CCC2 | 387 (inactive) | 252
3 | CCc1ccc(-c2nc(CN3CCC(C(=O)NCc4ccc(F)cc4)CC3)c(C)o2)cc1 | 1 (active) | 62.5
4 | CCCS(=O)(=O)N1CCCC(C(=O)NCCCN2CCN(c3cccc(Cl)c3)CC2)C1 (stereo not drawn) | 53 (inactive) | 114
5 | COCCn1cc(C(=O)N2CCCC(C)C2)c2c3ccccc3n(C)c2c1=O (stereo not drawn) | 180 (inactive) | 176
6 | Cc1ccc2c(c1)NC(=O)C(CC(=O)NCCCN1CCN(c3cc(C)ccc3C)CC1)O2 (stereo not drawn) | 113 (inactive) | 152
7 | CC(=O)Nc1cc(C(=O)N2CCOCC2)ccc1S(=O)(=O)c1ccc(C)cc1 | 272 (inactive) | 300
8 | Cc1cc(NC(=O)CSc2nnc(Cn3c(=O)sc4ccccc43)n2-c2ccccc2C)no1 | 200 (inactive) | 121
9 | CCc1ccc(CNC(=O)CN2C(=O)COc3ccccc32)cc1 | 78 (inactive) | 118
10 | Cc1oc(-c2ccc(Cl)cc2)nc1CN1CCC(C(=O)NCc2cccnc2)CC1 | 20 (inactive) | 125
11 | Cc1ccccc1-c1nc(CN2CCC(C(=O)NCc3cccnc3)CC2)c(C)o1 | 268 (inactive) | 208
12 | O=C(O)C1CCCCC1C(=O)Nc1cnn(Cc2ccccc2)c1 (stereo not drawn) | 42 (inactive) | 66.5
13 | CN(C)c1ccc(CNC2CC(C)(C)NC(C)(C)C2)cc1 | 130 (inactive) | 186
14 | Cc1cc(O)c(-c2cc(C(=O)Nc3ccc(S(=O)(=O)N4CCOCC4)cc3)[nH]n2)cc1C | 36 (inactive) | 86
15 | Oc1ccccc1CNc1nc2ccccc2n1CCN1CCCCC1 | 44 (inactive) | 176
16 | OCc1nc2ccccc2n1CCCOc1ccccc1 | 178 (inactive) | 156
17 | CCOC(=O)C1CCN(c2nc3ccccc3nc2C(C#N)C(=O)OCCOC)CC1 (stereo not drawn) | 17 (inactive) | 108
18 | Cc1ccccc1-c1nc(CN2CCC(C(=O)NCCCN3CCCC3)CC2)c(C)o1 | 20 (inactive) | 65
19 | COc1ccc2nc(NC(=O)C(NS(=O)(=O)c3cccs3)C(C)C)sc2c1 (stereo not drawn) | 67 (inactive) | 253
20 | Oc1c(CN2CCCCC2)cc(COCc2ccccc2)c2cccnc12 | 35 (inactive) | 92

Row | SMILES | cell event count (at 100 µM) | cell event count (event count, at 10 µM)
21 | COc1ccc(S(=O)(=O)Nc2ccc(F)c(Cl)c2)cc1OC | 18 (inactive) | 144
22 | COc1ccc(CCNC(=O)C2CCCN(Cc3nc(-c4cccc(Cl)c4)oc3C)C2)cc1OC (stereo not drawn) | 21 (inactive) | 247
23 | Cc1ccc2c(c1)-c1c(cnn1CC(=O)Nc1ccccc1N1CCN(C)CC1)CO2 | 73 (inactive) | 142
24 | COC(=O)Nc1sc2c(c1C(N)=O)CCCCCC2 | 80 (inactive) | 202
25 | Cc1ccc(OCC(O)Cn2c(=N)n(CCN3CCCCC3)c3ccccc32)cc1 (stereo not drawn) | 13 (inactive) | 96
26 | Cc1ccc2[nH]c(=O)c3cc(C(=O)N(C)Cc4ccco4)sc3c2c1 | 72 (inactive) | 456
27 | COc1cc2nc(N3CCN(C(=O)C4COc5ccccc5O4)CC3)nc(N)c2cc1OC (stereo not drawn) | 5 (inactive) | 124
28 | CCn1c(=O)cc(SCC(=O)N2CCN(C3CCCCC3)CC2)c2ccccc21 | 6 (inactive) | 402
29 | COc1ccc(NC(=O)NCCCN2CCN(c3cc(C)ccc3C)CC2)cc1 | 1 (inactive) | 102
30 | CCC(CC)C(=O)Nc1cccc(C(=O)NCc2ccco2)c1 | 220 (inactive) | 155
31 | CCc1ccc(-c2nc(CN3CCC(C(=O)N4CCN(c5ccccn5)CC4)CC3)c(C)o2)cc1 | 10 (inactive) | 212
32 | Cc1oc(-c2ccc(Cl)cc2)nc1CN1CCCC(C(=O)NCc2cccnc2)C1 (stereo not drawn) | 28 (inactive) | 67
33 | Cn1c(=O)n(C)c2cc(CN3C(=O)OC(C)(C)C3(C)O)ccc21 (stereo not drawn) | 211 (inactive) | 145
34 | Cc1sc(CO)c(Sc2ccccc2)c1C(=O)O | 324 (inactive) | 240
35 | CCCN(CCC)CCNC(=O)C1CCN(Cc2nc(-c3ccc(Cl)cc3)oc2C)CC1 | 55 (inactive) | 120
36 | O=C(CSc1nc2c(c(=O)n1-c1ccc(F)cc1)SCC2)NCC1CCCO1 (stereo not drawn) | 207 (inactive) | 132
37 | O=c1c2ccccc2nnn1CSc1nnc2sc3ccccc3n12 | 141 (inactive) | 143
38 | Nc1ccc(-n2ccnc2)cc1 | 173 (inactive) | 126
39 | COc1ccc(-c2ccc(-c3noc(-c4ccccc4)n3)c(OC)n2)cc1 | 30 (active) | 32
